TbHK1 inh = Trypanosoma brucei hexokinase 1 inhibitors, primary screen, biochemical, G6PDH-coupled NADH absorbance, MLSCN library | 220,000 compounds, 0.11% hits | inhibition, % at 10 µM | hexokinase 1 [Trypanosoma brucei] | AID 1430, 2008 | recombinant TbHK1, G6PDH-coupled NADH A340;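 active = inhibition of 50% or more in the single-dose primary screen; inactive = inhibition below 50%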
INS promoter inh = inhibitors of insulin promoter-driven GFP, primary screen, imaging, TRM-6 cells (human fetal islet line), eGFP reporter, cell count | reporter expression induced with tamoxifen | inhibition, % at 2 µM | 130,000 compounds, 0.9% hits;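 active = inhibition above the mean plus 3 SD, with well images judged a real hit on visual review, cut at about 60% in these data, passing the limit was not always enough; inconclusive = inhibition over the cutoff but images rejected on review; inactive = inhibition not above the cutoff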
Insulin prom up = insulin promoter activators in MIN6 cells, imaging, high-content screening, mouse beta cells; AID 1625, 2009; 190,000 compounds, 0.3% hits; z-score at 5 µM; MIN6 insulin promoter-GFP reporter; hits give high values;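 active = z-score above 3 at 5 µM with at least 500 cells counted in the well; inconclusive = wells under 500 cells, flagged as cytotoxic or low count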
HSV augment = enhancers of HSV replication in host cells, fold increase, host cell viability; maximum fold increase; HSV replication augmentation in cells; 220,000 compounds, 0.005% hits; AID 1956, 2009; in the data active = maximum fold increase above about 1.5; inconclusive = no clear call, values can overlap the other calls; tested in PC3 cells
ROMK mod = ROMK potassium channel modulators, primary screen, cell-based, thallium flux, MLSMR library; ATP-sensitive inward rectifier potassium channel 1 (Homo sapiens), P48048; Tet-inducible ROMK, thallium flux fluorescence; actives lie on both sides; B-score at 10 µM; 130,000 compounds, 2% hits;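 active = signal ratio slope over the read window, or its plate-corrected B-score, at least 3 SD from the plate mean, either direction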;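 also: B-score of the F/F0 ratio slope over 7 to 12 s after thallium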
Target sequence (P48048 whole entry, looked up): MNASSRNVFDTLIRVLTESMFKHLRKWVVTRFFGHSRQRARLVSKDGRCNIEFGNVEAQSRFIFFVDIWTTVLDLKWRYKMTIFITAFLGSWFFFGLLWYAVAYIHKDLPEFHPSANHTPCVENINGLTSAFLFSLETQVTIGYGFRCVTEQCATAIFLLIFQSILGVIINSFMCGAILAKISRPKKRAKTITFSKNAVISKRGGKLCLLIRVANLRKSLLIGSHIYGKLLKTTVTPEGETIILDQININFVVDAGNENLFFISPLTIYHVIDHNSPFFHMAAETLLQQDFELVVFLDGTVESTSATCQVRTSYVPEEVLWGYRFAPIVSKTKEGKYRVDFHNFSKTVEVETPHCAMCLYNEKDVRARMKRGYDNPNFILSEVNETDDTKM
Of the large screens only hits and unclear results are named; the others gave an inactive call. This is one part of a sample in which hits are shown more often than they occur.

O=C(CCl)Nc1cc(-c2ccccc2)nn1-c1ccccc1	INS promoter inh 87 (no result: Insulin prom up, ROMK mod)
Cc1ccc(SCCCCN2CCNCC2)cc1	none
Cc1ccccc1NC(=O)CSc1nnc(Cc2ccccc2)o1	INS promoter inh 75.0 (no result: ROMK mod)
CCOC(=O)C1=NN(C(=O)c2ccc(C)cc2)C(O)(c2ccc(Cl)cc2)C1 (stereo not given)	ROMK mod 2.76
COc1ccc(-n2c(N)c(C(=O)NCC3CCCO3)c3nc4ccccc4nc32)c(OC)c1 (stereo not given)	none (no result: INS promoter inh, ROMK mod)
Cc1cc(NC(=O)c2cc([N+](=O)[O-])cc([N+](=O)[O-])c2C)no1	none
O=C1CCCc2c1[nH]c1ccccc21	none
CCCCNC(=O)c1onc(CSc2ccccn2)c1C(=O)NCCCC	none (no result: TbHK1 inh, INS promoter inh, Insulin prom up, ROMK mod)
COc1ccc(CN2C3CCCC2CC(NC(=O)Nc2ccccc2)C3)cc1 (stereo not given)	INS promoter inh 81 (no result: ROMK mod)
O=C1CCCC(=O)C1=Cc1c[nH]c2ccccc12	ROMK mod -4.1
Fc1cccc2sc(Nc3nnc(-c4ccco4)o3)nc12	ROMK mod 5.1
COc1cc(/C=C(\C#N)C(=O)NC2CCCCC2C)ccc1OS(=O)(=O)c1ccc(C)cc1 (stereo not given)	none (no result: INS promoter inh, ROMK mod)
Cc1ccc(S(=O)(=O)c2c(C)nn(C(C)(C)C)c2OC(=O)C2CCCC2)cc1	INS promoter inh 82 (no result: ROMK mod)
CCCCCCCCNc1ncnc2ccccc12	none (no result: Insulin prom up)
COc1ccc(N2CCN(C(c3cccc(OC)c3OC)c3nnnn3C3CCCC3)CC2)cc1 (stereo not given)	none (no result: ROMK mod)
O=C(NCc1ccco1)c1sc(=S)n2c1[nH]c(=O)c1ccccc12	ROMK mod -3.69
COC(=O)c1ccc2c(=O)n(-c3ccccc3F)c(=S)[nH]c2c1	INS promoter inh 100
O=C(CN1C(=O)C2CC=CCC2C1=O)Nc1nc2ccccc2s1 (stereo not given)	none
COc1cccc(-c2ccc(SCC(=O)c3ccccc3)nn2)c1	INS promoter inh 77.8
FC(F)(F)c1nc2ccccc2[nH]1	none (no result: INS promoter inh, ROMK mod)
COc1ccc(-c2nc(NC3=NCCCCC3)sc2C)cc1	none (no result: INS promoter inh)
N#Cc1cc(-c2ccccc2)[nH]c1-c1nccc2ccccc12	none (no result: INS promoter inh, ROMK mod)
CCCn1c(N)c(C(=O)CSc2nc(C)cs2)c(=O)[nH]c1=O	INS promoter inh 77 (no result: ROMK mod)
Cc1cc(S(=O)(=O)N2CCCC2)ccc1OCC(=O)N1CCOCC1	INS promoter inh 78
CCC(C)c1ccc(OCCn2ccnc2)cc1 (stereo not given)	none (no result: HSV augment)
O=C(COc1ccc(Br)cc1CNC1CCCC1)Nc1ccccc1	none (no result: INS promoter inh)
Cn1cnc2c(=O)[nH]cc([N+](=O)[O-])c21	none
O=c1c2ccccc2sn1-c1ccc(S(=O)(=O)N2CCCCC2)cc1	none (no result: Insulin prom up, ROMK mod)
COc1ccc(C(=O)C2CCCN(C(=O)Cn3nc(C)cc3C)C2)cc1F (stereo not given)	none (no result: INS promoter inh, ROMK mod)
N=c1sccn1CC(=O)Nc1ccc([N+](=O)[O-])cc1Cl	none (no result: INS promoter inh, ROMK mod)
CC(C)N1CC=C2C(C#N)=C(N)C(C#N)(C#N)C(c3ccccc3)C2C1 (stereo not given)	HSV augment inconclusive, ROMK mod -4.2 (no result: Insulin prom up)
COc1ccc(C(=O)N(CN2CCCC2=O)c2ccc(C)cc2)cc1	Insulin prom up 3.4 (no result: INS promoter inh)
O=C(CN1C(=O)C2CC=CCC2C1=O)Nc1ccc(S(=O)(=O)N2CCOCC2)cc1 (stereo not given)	INS promoter inh 72.7
Cc1nn(C(=O)c2ccco2)c(C)c1Br	INS promoter inh 67 (no result: Insulin prom up)
CCCCc1nc2ccccc2[nH]1	INS promoter inh 89
O=c1ccc(NS(=O)(=O)c2ccccc2)cn1Cc1ccc(Cl)c(Cl)c1	Insulin prom up 4.35 (no result: ROMK mod)
COc1ccc(Cl)cc1NC(=O)/C=C\C(=O)O	none (no result: INS promoter inh, Insulin prom up)
COC(=O)[C@@H]1CC[C@H](C)[C@@H](c2ccc(C)cc2)N1C(=O)c1ccc(/C=N/OCC[C@@H]2C=C[C@H](OC(C)=O)[C@@H](COC(C)=O)O2)cc1	none (no result: HSV augment)
COc1ccc(-n2ncc3c(NCc4ccco4)ncnc32)cc1	none (no result: INS promoter inh)
CCN(CC)c1ccc(-c2nn3c(-c4ccccc4OC)nnc3s2)cc1	Insulin prom up inconclusive, ROMK mod 3.9 (no result: INS promoter inh)
O=[N+]([O-])c1cccc(Cl)c1NCCNS(=O)(=O)c1ccc(Cl)cc1	none (no result: INS promoter inh, ROMK mod)
CCC(C)c1ccc(OCc2ccc(C(=O)OC)o2)cc1 (stereo not given)	none (no result: INS promoter inh, ROMK mod)
COC(=O)Nc1ccc(S(=O)(=O)Nc2ccc(O)cc2)cc1	INS promoter inh 79 (no result: Insulin prom up, ROMK mod)
CCOc1ccc(S(=O)(=O)NCc2ccccc2Cl)cc1C(N)=O	none (no result: INS promoter inh)
CCOC(=O)c1cc(C(C)C)sc1NC(=O)COC(=O)CCS(=O)(=O)c1ccccc1	INS promoter inh 60
O=c1c2ccccc2c(C=Nc2ccccc2O)c(O)n1-c1nccs1	Insulin prom up 4.3, HSV augment inconclusive (no result: INS promoter inh, ROMK mod)
COCCNC(=O)Cn1c(=O)n(Cc2ccco2)c(=O)c2ccccc21	INS promoter inh 86 (no result: ROMK mod)
COC(=O)CN1C(C)=Nc2ccc(C)cc2C1c1ccccc1 (stereo not given)	none (no result: INS promoter inh)
CCN(c1ccccc1)S(=O)(=O)c1ccc(C(=O)Nc2nnc(C3CC3)o2)cc1	INS promoter inh 78
C=CCn1c(=N)n(CC(O)COc2ccccc2OC)c2ccccc21 (stereo not given)	none (no result: INS promoter inh, ROMK mod)
CNC(=O)c1cc(C)c(-c2ccccc2)s1	INS promoter inh 88.6
Cc1nc(N/N=C/c2ccc(O)cc2)c2cnn(-c3ccccc3)c2n1	INS promoter inh 89
CCOC(=O)CSC1=C(C#N)C(c2ccccc2OCC)C(C(=O)OCC)C(=O)N1 (stereo not given)	none (no result: INS promoter inh)
C=CCNC(=O)/C(=C\c1ccc(Br)cc1)NC(=O)c1ccccc1OC	Insulin prom up 3.42 (no result: INS promoter inh)
Cc1cc(-c2nn(-c3ccccc3F)cc2CN2CCC(O)CC2)c(C)s1	none (no result: INS promoter inh)
C=CCNc1nc(N2CCCC2)nc2ccccc12	INS promoter inh 79 (no result: HSV augment, ROMK mod)
CCCCCn1nc(C)c(/C=N/NC(=O)c2ccoc2C)c1C	INS promoter inh 93 (no result: Insulin prom up, ROMK mod)
COc1ccc(CCNC(=O)C2CCN(S(=O)(=O)N3CCCCC3)CC2)cc1OC	none (no result: INS promoter inh, HSV augment)
NC1=NC(=O)/C(=C/c2cccs2)S1	none (no result: INS promoter inh)
O=C1C2C3C=CC(C3)C2C(=O)N1CCc1ccccc1 (stereo not given)	Insulin prom up 3.3
Nc1ccc(/C=C/C(=O)c2cccs2)cc1	ROMK mod -6
O=C(NCCCCc1ccccc1)c1ccccc1Cl	none (no result: ROMK mod)
Fc1cccc(CN2CCN(Cc3nc(CCc4ccccc4)no3)CC2)c1	none (no result: INS promoter inh, ROMK mod)
C=CCc1cccc(CNc2c(C)n(C)n(-c3ccccc3)c2=O)c1O	INS promoter inh 75.8 (no result: ROMK mod)
COC(=O)c1cc(C(=O)N2CCN(c3ccccc3OC)CC2)cc([N+](=O)[O-])c1	none
Cc1cc(C)n2nc(CC#N)c(C#N)c2n1	none
CCN1CC=C2C(C#N)=C(N)C(C#N)(C#N)C(c3cc(Cl)ccc3Cl)C2C1 (stereo not given)	ROMK mod -4.8 (no result: INS promoter inh, Insulin prom up, HSV augment)

Source: PubChem (several laboratories)
